The full data set covers some 7,900 targets. This sample favours those with a hit. About 0.6% of all pairs of compound and target were hits. Unmarked numbers belong to inactive results.
Columns and labels:
Experiment in all cases: log2 fold change, soluble protein after heating vs DMSO (PISA); higher = thermal stabilisation; K562 cells, 10 uM, 30 min; active = over 0.2 and 3.5 SD of the protein, either way, in both replicates (recomputed)
[1] = compound: NC(=O)Nc1cc(-c2cccc(F)c2)sc1C(=O)N[C@H]1CCCNC1
In short: (§1)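 Thermal stability values are relative to control samples and come from duplicates. They are expressed as log2 fold changes. For measurement, K562 cells (2×10^6 cells/mL) received 10 μM compound for 30 min, and aliquots were heated for 3 min over 48°C-58°C, pooled, and extracted at 4°C in PBS with 0.5% NP-40. Soluble protein, the supernatant after 21,000xg for 90 min, was quantified by TMTpro 16plex LC-MS/MS with equalised channel sums.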

[2] = compound: NC(=O)c1cnc(N[C@@H]2CCCC[C@@H]2N)nc1Nc1cccc(-n2nccn2)c1
In short: as §1

[3] = compound: NC1(c2ccc(-c3nc4ccn5c(=O)[nH]nc5c4cc3-c3ccccc3)cc2)CCC1
In short: as §1

[4] = compound: NCC(=O)Nc1ccc(-n2nc(C(F)(F)F)cc2-c2ccc3c(ccc4ccccc43)c2)cc1
In short: as §1

entinostat = compound: Nc1ccccc1NC(=O)c1ccc(CNC(=O)OCc2cccnc2)cc1 [entinostat]
In short: as §1

vorinostat = compound: O=C(CCCCCCC(=O)Nc1ccccc1)NO [vorinostat]
In short: as §1

citarinostat = compound: O=C(CCCCCCNC(=O)c1cnc(N(c2ccccc2)c2ccccc2Cl)nc1)NO [citarinostat]
In short: as §1

silmitasertib = compound: O=C(O)c1ccc2c(c1)nc(Nc1cccc(Cl)c1)c1ccncc12 [silmitasertib]
In short: as §1

[5] = compound: O=C1NC(=O)C(c2cnc3ccccn23)=C1c1cn2c3c(cc(F)cc13)CN(C(=O)N1CCCCC1)CC2
In short: as §1

[6] = compound: c1cc(OCCN2CCCCC2)cc(-c2n[nH]c3ccc(-c4nnc[nH]4)cc23)c1
In short: as §1

UniProt O95801, sequence (O95801 whole entry, looked up): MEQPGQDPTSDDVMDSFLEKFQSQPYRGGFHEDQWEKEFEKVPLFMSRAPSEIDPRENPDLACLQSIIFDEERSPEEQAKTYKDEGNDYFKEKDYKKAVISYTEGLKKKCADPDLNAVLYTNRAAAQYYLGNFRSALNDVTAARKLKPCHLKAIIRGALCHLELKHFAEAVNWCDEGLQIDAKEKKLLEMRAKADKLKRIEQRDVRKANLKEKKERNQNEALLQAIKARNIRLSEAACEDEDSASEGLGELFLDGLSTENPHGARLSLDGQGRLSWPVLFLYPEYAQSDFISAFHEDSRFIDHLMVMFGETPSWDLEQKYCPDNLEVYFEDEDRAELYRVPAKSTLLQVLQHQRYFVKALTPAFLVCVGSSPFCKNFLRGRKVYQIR
UniProt Q9C037, sequence (Q9C037 whole entry, looked up): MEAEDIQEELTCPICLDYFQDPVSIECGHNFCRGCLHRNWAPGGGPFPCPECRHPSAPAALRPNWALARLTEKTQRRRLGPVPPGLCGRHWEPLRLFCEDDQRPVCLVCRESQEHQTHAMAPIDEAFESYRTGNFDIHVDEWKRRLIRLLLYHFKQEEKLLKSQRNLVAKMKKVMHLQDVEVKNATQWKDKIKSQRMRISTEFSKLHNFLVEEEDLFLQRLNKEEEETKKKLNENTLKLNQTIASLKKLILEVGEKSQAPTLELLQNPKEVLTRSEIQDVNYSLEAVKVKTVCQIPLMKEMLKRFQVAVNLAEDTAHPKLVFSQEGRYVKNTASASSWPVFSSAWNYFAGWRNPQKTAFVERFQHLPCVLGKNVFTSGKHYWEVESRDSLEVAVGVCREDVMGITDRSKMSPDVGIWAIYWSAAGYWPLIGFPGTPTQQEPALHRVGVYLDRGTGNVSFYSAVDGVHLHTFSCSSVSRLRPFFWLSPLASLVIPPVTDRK
UniProt Q9UPU5, sequence (Q9UPU5 whole entry, looked up): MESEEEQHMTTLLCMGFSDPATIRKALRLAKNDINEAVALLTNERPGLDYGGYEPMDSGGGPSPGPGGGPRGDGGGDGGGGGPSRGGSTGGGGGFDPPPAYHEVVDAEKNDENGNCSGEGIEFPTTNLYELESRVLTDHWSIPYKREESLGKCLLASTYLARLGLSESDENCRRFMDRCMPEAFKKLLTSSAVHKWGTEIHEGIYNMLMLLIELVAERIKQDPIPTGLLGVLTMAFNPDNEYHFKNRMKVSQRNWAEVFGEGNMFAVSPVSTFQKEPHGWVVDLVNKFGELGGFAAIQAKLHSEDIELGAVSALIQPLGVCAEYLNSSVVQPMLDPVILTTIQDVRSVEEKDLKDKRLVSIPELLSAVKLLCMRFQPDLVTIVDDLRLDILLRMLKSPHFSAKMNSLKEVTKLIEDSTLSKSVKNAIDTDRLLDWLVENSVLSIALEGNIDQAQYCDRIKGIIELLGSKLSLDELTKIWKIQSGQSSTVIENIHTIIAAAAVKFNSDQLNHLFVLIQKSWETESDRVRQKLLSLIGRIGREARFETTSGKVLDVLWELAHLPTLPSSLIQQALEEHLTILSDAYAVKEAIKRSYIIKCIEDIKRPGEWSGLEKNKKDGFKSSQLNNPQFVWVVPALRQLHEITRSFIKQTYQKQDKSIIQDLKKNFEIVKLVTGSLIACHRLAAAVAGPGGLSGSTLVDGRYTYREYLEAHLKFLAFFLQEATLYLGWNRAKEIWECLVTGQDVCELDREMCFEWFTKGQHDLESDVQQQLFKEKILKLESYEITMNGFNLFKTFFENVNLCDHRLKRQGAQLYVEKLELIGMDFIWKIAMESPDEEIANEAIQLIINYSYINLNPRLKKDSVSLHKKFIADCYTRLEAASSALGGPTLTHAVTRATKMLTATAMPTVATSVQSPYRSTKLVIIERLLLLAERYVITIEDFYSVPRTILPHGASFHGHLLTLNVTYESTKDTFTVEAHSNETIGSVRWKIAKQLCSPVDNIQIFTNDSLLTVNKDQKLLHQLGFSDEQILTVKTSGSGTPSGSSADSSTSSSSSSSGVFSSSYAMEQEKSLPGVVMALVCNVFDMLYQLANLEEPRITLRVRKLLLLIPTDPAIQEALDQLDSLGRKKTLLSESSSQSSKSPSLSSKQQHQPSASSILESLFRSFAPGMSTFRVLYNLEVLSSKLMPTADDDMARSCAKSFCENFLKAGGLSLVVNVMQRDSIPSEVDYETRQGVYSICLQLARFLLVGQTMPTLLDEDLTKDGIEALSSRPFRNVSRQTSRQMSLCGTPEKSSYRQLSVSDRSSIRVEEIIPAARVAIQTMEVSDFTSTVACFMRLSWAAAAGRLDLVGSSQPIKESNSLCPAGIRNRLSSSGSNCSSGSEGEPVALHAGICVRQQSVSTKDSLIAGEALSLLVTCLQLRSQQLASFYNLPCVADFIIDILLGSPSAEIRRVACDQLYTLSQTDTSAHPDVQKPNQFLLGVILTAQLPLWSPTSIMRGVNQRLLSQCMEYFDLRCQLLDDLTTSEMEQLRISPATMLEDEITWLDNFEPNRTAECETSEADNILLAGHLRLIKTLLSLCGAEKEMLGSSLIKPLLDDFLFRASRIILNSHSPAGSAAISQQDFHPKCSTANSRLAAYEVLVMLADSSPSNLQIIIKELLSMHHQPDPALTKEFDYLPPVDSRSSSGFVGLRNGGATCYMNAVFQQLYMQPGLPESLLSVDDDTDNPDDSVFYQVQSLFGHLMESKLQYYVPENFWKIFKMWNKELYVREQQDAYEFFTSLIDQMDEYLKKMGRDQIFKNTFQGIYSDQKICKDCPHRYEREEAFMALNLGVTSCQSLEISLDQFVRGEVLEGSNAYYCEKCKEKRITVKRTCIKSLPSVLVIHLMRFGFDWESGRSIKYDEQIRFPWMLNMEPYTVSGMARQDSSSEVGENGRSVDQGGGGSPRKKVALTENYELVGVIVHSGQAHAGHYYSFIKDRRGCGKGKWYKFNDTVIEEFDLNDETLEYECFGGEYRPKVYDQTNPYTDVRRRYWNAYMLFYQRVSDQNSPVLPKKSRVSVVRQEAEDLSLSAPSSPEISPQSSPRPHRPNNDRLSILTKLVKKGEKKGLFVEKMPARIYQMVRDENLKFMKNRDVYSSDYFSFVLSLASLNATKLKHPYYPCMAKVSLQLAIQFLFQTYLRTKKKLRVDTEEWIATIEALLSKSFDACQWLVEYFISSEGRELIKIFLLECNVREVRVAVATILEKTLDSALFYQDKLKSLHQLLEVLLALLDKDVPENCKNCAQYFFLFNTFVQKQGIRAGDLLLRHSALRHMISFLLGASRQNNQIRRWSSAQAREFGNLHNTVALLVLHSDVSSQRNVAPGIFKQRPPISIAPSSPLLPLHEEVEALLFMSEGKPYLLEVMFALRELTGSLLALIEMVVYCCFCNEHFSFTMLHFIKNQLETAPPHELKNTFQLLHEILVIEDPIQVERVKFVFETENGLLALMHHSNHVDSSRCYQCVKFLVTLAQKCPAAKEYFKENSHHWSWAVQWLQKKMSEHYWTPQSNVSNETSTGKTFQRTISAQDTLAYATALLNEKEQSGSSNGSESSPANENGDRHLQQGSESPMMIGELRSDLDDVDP
UniProt P21796, sequence (P21796 whole entry, looked up): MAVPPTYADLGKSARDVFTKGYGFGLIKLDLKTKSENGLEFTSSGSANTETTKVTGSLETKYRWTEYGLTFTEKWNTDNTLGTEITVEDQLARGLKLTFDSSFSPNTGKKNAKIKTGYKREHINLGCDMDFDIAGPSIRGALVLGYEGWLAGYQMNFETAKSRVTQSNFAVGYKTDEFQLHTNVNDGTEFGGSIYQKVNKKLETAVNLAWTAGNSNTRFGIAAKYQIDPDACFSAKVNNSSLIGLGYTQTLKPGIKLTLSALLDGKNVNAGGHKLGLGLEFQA
UniProt O43396, sequence (O43396 whole entry, looked up): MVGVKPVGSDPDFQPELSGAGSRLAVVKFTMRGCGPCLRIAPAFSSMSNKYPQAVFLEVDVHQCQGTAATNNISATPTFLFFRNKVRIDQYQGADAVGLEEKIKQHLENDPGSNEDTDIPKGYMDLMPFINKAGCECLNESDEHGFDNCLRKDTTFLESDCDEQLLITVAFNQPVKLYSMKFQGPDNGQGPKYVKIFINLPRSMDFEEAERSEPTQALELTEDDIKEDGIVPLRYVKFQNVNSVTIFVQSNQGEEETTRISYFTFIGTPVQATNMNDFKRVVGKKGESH
UniProt Q969T4, sequence (Q969T4 whole entry, looked up): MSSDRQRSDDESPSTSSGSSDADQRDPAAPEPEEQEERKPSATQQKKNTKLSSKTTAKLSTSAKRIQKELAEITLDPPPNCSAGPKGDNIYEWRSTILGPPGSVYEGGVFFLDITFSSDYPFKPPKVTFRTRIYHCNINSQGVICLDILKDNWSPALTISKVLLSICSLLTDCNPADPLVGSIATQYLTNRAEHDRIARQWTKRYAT
UniProt Q8WVY7, sequence (Q8WVY7 whole entry, looked up): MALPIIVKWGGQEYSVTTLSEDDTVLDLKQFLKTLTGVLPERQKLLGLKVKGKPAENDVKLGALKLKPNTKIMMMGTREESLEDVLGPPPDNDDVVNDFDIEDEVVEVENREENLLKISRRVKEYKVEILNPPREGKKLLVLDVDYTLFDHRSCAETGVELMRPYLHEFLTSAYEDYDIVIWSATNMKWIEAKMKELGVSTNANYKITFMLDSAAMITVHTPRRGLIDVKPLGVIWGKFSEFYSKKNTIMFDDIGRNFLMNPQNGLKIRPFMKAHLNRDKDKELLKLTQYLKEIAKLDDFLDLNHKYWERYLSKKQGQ
UniProt Q9NQ34, sequence (Q9NQ34 whole entry, looked up): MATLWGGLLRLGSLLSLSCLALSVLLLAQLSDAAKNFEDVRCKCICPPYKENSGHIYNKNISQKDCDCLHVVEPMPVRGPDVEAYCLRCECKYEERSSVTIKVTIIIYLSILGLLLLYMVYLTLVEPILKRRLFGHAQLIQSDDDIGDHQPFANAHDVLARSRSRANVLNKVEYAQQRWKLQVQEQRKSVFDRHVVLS

For TMEM189-UBE2V1 (UniProt I3L0A0), which log2 fold change [1] is on record?
The log2 fold change was 0.06.

What about the log2 fold change [2] of the same target?
Its log2 fold change is -0.018.

And the log2 fold change [3]?
The log2 fold change was -0.063.

What about the log2 fold change [4] of the same target?
The log2 fold change was -0.018.

What about the log2 fold change (entinostat) of the same target?
The log2 fold change was -0.097.

And the log2 fold change (vorinostat)?
Its log2 fold change is 0.005.

What about the log2 fold change (citarinostat) of the same target?
Its log2 fold change is 0.046.

And the log2 fold change (silmitasertib)?
The log2 fold change was -0.058.

And the log2 fold change [5]?
The log2 fold change was 0.009.

And the log2 fold change [6]?
Its log2 fold change is -0.016.

Which results are given for USP24 (UniProt Q9UPU5)?
log2 fold change [1]: 0.18; log2 fold change [2]: 0.079; log2 fold change [3]: -0.053; log2 fold change [4]: 0.07; log2 fold change (entinostat): -0.095; log2 fold change (vorinostat): -0.012; log2 fold change (citarinostat): 0.012; log2 fold change (silmitasertib): 0.188; log2 fold change [5]: -0.2; log2 fold change [6]: 0.11

For UBLCP1 (UniProt Q8WVY7), which log2 fold change [1] is on record?
The log2 fold change was -0.084.

What about the log2 fold change [2] of the same target?
Its log2 fold change is -0.009.

What about the log2 fold change [3] of the same target?
The log2 fold change was -0.165.

What about the log2 fold change [4] of the same target?
The log2 fold change was -0.048.

And the log2 fold change (entinostat)?
The log2 fold change was 0.122.

And the log2 fold change (vorinostat)?
Its log2 fold change is 0.

And the log2 fold change (citarinostat)?
Its log2 fold change is 0.085.

And the log2 fold change (silmitasertib)?
The log2 fold change was 0.049.

And the log2 fold change [5]?
Its log2 fold change is -0.142.

What about the log2 fold change [6] of the same target?
Its log2 fold change is 0.035.

Which log2 fold change [1] does the source give for TMEM9B (UniProt Q9NQ34) here?
The log2 fold change was -0.025.

And the log2 fold change [2]?
Its log2 fold change is 0.004.

And the log2 fold change [3]?
Its log2 fold change is -0.093.

And the log2 fold change [4]?
The log2 fold change was -0.111.

And the log2 fold change (entinostat)?
Its log2 fold change is 0.025.

And the log2 fold change (vorinostat)?
Its log2 fold change is 0.051.

And the log2 fold change (citarinostat)?
The log2 fold change was 0.023.

What about the log2 fold change (silmitasertib) of the same target?
The log2 fold change was 0.038.

And the log2 fold change [5]?
Its log2 fold change is 0.043.

What about the log2 fold change [6] of the same target?
The log2 fold change was -0.121.

How did the log2 fold change [1] turn out when TNPO2 (UniProt O14787) was run?
Its log2 fold change is 0.015.

And the log2 fold change [2]?
The log2 fold change was -0.174.

What about the log2 fold change [3] of the same target?
Its log2 fold change is -0.268.

What about the log2 fold change [4] of the same target?
The log2 fold change was -0.054.

What about the log2 fold change (entinostat) of the same target?
Its log2 fold change is 0.064.

And the log2 fold change (vorinostat)?
Its log2 fold change is -0.008.

And the log2 fold change (citarinostat)?
Its log2 fold change is 0.047.

And the log2 fold change (silmitasertib)?
Its log2 fold change is 0.059.

What about the log2 fold change [5] of the same target?
The log2 fold change was -0.04.

What about the log2 fold change [6] of the same target?
The log2 fold change was -0.124.

Which log2 fold change [1] does the source give for USP48 isoform 8 (UniProt Q86UV5) here?
Its log2 fold change is -0.077.

And the log2 fold change [2]?
Its log2 fold change is 0.002.

And the log2 fold change [3]?
Its log2 fold change is -0.235.

And the log2 fold change [4]?
The log2 fold change was -0.125.

What about the log2 fold change (entinostat) of the same target?
Its log2 fold change is 0.351.

What about the log2 fold change (vorinostat) of the same target?
Its log2 fold change is 0.178.

And the log2 fold change (citarinostat)?
Its log2 fold change is 0.177.

What about the log2 fold change (silmitasertib) of the same target?
The log2 fold change was 0.094.

And the log2 fold change [5]?
Its log2 fold change is -0.177.

What about the log2 fold change [6] of the same target?
The log2 fold change was -0.157.

For TOE1 (UniProt Q96GM8), which log2 fold change [1] is on record?
The log2 fold change was 0.09.

What about the log2 fold change [2] of the same target?
Its log2 fold change is -0.011.

And the log2 fold change [3]?
The log2 fold change was 0.104.

And the log2 fold change [4]?
The log2 fold change was -0.01.

And the log2 fold change (entinostat)?
The log2 fold change was -0.038.

And the log2 fold change (vorinostat)?
Its log2 fold change is -0.047.

And the log2 fold change (citarinostat)?
The log2 fold change was 0.011.

And the log2 fold change (silmitasertib)?
Its log2 fold change is 0.026.

What about the log2 fold change [5] of the same target?
The log2 fold change was 0.122.

And the log2 fold change [6]?
The log2 fold change was -0.18.

What does the source list for TXNL1 (UniProt O43396)?
log2 fold change [1]: -0.048; log2 fold change [2]: -0.013; log2 fold change [3]: -0.084; log2 fold change [4]: -0.015; log2 fold change (entinostat): 0.028; log2 fold change (vorinostat): 0.018; log2 fold change (citarinostat): 0.087; log2 fold change (silmitasertib): 0.074; log2 fold change [5]: -0.004; log2 fold change [6]: -0.03

Which results are given for TTC4 (UniProt O95801)?
log2 fold change [1]: -0.071; log2 fold change [2]: -0.047; log2 fold change [3]: -0.064; log2 fold change [4]: -0.073; log2 fold change (entinostat): 0.069; log2 fold change (vorinostat): 0.077; log2 fold change (citarinostat): 0.064; log2 fold change (silmitasertib): 0.074; log2 fold change [5]: -0.051; log2 fold change [6]: -0.014

How did the log2 fold change [1] turn out when TXNIP (UniProt Q9H3M7) was run?
The log2 fold change was 0.091.

And the log2 fold change [2]?
The log2 fold change was -0.024.

And the log2 fold change [3]?
Its log2 fold change is 0.19.

What about the log2 fold change [4] of the same target?
Its log2 fold change is 0.007.

What about the log2 fold change (entinostat) of the same target?
Its log2 fold change is -0.009.

What about the log2 fold change (vorinostat) of the same target?
The log2 fold change was 0.018.

And the log2 fold change (citarinostat)?
Its log2 fold change is 0.071.

And the log2 fold change (silmitasertib)?
Its log2 fold change is 0.115.

And the log2 fold change [5]?
Its log2 fold change is -0.079.

What about the log2 fold change [6] of the same target?
The log2 fold change was 0.005.

What does the source list for VARS2, A0A0G2JL52?
log2 fold change [1]: 0.013; log2 fold change [2]: -0.01; log2 fold change [3]: -0.087; log2 fold change [4]: -0.062; log2 fold change (entinostat): 0.028; log2 fold change (vorinostat): 0.106; log2 fold change (citarinostat): 0.006; log2 fold change (silmitasertib): -0.005; log2 fold change [5]: -0.048; log2 fold change [6]: -0.017

Which log2 fold change [1] does the source give for XPNPEP1 isoform 3 (UniProt Q9NQW7) here?
Its log2 fold change is -0.04.

What about the log2 fold change [2] of the same target?
The log2 fold change was -0.052.

And the log2 fold change [3]?
Its log2 fold change is -0.126.

And the log2 fold change [4]?
The log2 fold change was -0.07.

And the log2 fold change (entinostat)?
Its log2 fold change is 0.015.

What about the log2 fold change (vorinostat) of the same target?
The log2 fold change was 0.399 (active).

What about the log2 fold change (citarinostat) of the same target?
The log2 fold change was 0.062.

And the log2 fold change (silmitasertib)?
Its log2 fold change is -0.037.

And the log2 fold change [5]?
Its log2 fold change is -0.02.

And the log2 fold change [6]?
Its log2 fold change is 0.025.

Which results are given for TRIM4 (UniProt Q9C037)?
log2 fold change [1]: -0.04; log2 fold change [2]: 0.007; log2 fold change [3]: 0.082; log2 fold change [4]: -0.294; log2 fold change (entinostat): 0.03; log2 fold change (vorinostat): -0.03; log2 fold change (citarinostat): -0.006; log2 fold change (silmitasertib): 0.042; log2 fold change [5]: -0.051; log2 fold change [6]: -0.049

For UBE2E3 (UniProt Q969T4), which log2 fold change [1] is on record?
The log2 fold change was -0.007.

And the log2 fold change [2]?
The log2 fold change was -0.052.

What about the log2 fold change [3] of the same target?
The log2 fold change was -0.155.

And the log2 fold change [4]?
Its log2 fold change is -0.106.

What about the log2 fold change (entinostat) of the same target?
The log2 fold change was 0.051.

What about the log2 fold change (vorinostat) of the same target?
The log2 fold change was 0.103.

What about the log2 fold change (citarinostat) of the same target?
The log2 fold change was 0.063.

And the log2 fold change (silmitasertib)?
Its log2 fold change is -0.016.

And the log2 fold change [5]?
The log2 fold change was 0.023.

What about the log2 fold change [6] of the same target?
The log2 fold change was -0.007.

Which log2 fold change [1] does the source give for VDAC1 (UniProt P21796) here?
Its log2 fold change is 0.025.

What about the log2 fold change [2] of the same target?
Its log2 fold change is 0.

And the log2 fold change [3]?
Its log2 fold change is 0.008.

What about the log2 fold change [4] of the same target?
Its log2 fold change is 0.019.

And the log2 fold change (entinostat)?
The log2 fold change was -0.002.

What about the log2 fold change (vorinostat) of the same target?
Its log2 fold change is -0.044.

And the log2 fold change (citarinostat)?
The log2 fold change was 0.039.

What about the log2 fold change (silmitasertib) of the same target?
The log2 fold change was -0.015.

What about the log2 fold change [5] of the same target?
The log2 fold change was -0.019.

What about the log2 fold change [6] of the same target?
Its log2 fold change is -0.009.
